Results taken from PubChem BioAssay AID1851 (National Center for Advancing Translational Sciences (NCATS), 2009).
The whole screen tested about 16,000 compounds, of which about 2,600 (16%) were called active. Roughly 20% stayed inconclusive and do not appear here. The call rests on the fitted dose curve; in most records, active means well fitted curve in the direction sought with a large enough effect; inconclusive means small, poorly fitted or top-dose-only effect, or effect the other way; inactive means no such curve, though single readings can be large or run the other way. These entries were drawn from the full list.

target: Cytochrome P450 2D6 (Homo sapiens) (UniProt P10635); assay: Cytochrome panel assay with activity outcomes; conditions: recombinant CYP, pro-luciferin dealkylation, luminescence, p450-cyp2d6; series mostly up to 57.1 µM; activity, negative = inhibition: at the top concentration
Sequence (P10635 whole entry, looked up): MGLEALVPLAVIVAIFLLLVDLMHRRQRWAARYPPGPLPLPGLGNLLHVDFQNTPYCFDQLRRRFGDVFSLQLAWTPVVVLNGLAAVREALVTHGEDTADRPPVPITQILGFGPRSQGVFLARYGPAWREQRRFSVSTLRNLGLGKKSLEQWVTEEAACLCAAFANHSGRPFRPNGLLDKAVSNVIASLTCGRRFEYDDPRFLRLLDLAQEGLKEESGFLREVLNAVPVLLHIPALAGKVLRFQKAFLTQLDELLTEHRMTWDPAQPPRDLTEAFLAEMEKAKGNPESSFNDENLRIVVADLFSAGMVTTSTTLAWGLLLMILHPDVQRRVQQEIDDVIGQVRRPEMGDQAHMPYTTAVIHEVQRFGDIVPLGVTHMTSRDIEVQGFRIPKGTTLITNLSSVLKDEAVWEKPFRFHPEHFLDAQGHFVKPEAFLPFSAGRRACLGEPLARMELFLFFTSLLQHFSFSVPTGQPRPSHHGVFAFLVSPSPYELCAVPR
On the % scale 0 is the no-effect control and ±100 the full control effect.

SMILES | activity, negative = inhibition | AC50
CCC(=O)NC(NC(=O)CC)C(Cl)Cl | 6.76% (inactive) | 
C=CCNC(=S)Nc1ccc2nc(C)c(C)nc2c1 | -21.9% (inactive) | 
O=C(O)/C(=C\c1ccccc1)Cc1ccccc1 | -3.61% [at 11.4 µM] (inactive) | 
CCCc1nnc(SCC(=O)N2CCCCC2)n1CCCOC | 7.22% (inactive) | 
COc1ccc(-c2nc(C#N)c(N3CCC(C(N)=O)CC3)o2)cc1OC | 4.34% (inactive) | 
CNC(=S)N1CCN(c2ccccc2OC)CC1 | 1.48% (inactive) | 
COC(=O)N1CCC2(CCN(Cc3cc(C(F)(F)F)cc(C(F)(F)F)c3)CC2)CC1 |  | 10 µM (active)
O=C(NCCc1ccccc1)C(=O)NN=C1CCCC1 | -4.67% (inactive) | 
COC(=O)[C@@]1(Cc2ccc(OC)cc2)[C@H]2c3cc(C(=O)N4CCCC4)n(Cc4cc(F)cc5c4OCOC5)c3C[C@H]2CN1C(=O)c1ccccc1 | -3.21% (inactive) | 
Oc1cc(CN2COc3ccccc32)c(O)cc1CNC1CCCCC1 | -11.4% [at 11.4 µM] (inactive) | 
COc1ccc(-c2cc([C@H](O)[C@@H]3CCCCN3)c3ccccc3n2)cc1 |  | 3.16 µM (active)
Cc1cnc(CNc2ccnc(-c3ccccc3C(F)(F)F)n2)cn1 | -3.39% (inactive) | 
O=S(Cc1ccccc1)CC(O)(c1ccccc1)c1ccccc1 (configuration not stated) |  | 2.24 µM (active)
CC(C)CCNC(=O)C12CN(Cc3ccccc3)CC1C(c1cccc([N+](=O)[O-])c1)=NO2 (configuration not stated) | -23.9% (inactive) | 
Cc1cccc(N(C)S(=O)(=O)c2ccc3[nH]c(=O)c(=O)[nH]c3c2)c1 | -6.04% (inactive) | 
CCOC(=O)c1cccc(NC(=O)COc2ccc([N+](=O)[O-])cc2)c1 |  | 1.41 µM (active)
COc1ccc(-c2csc3c2[N+]2=CCC=C2C3=O)cc1 |  | 3.16 µM (active)
O=C(Nc1cccc2cccnc12)[C@@H]1[C@@H](C(=O)O)[C@H]2CC[C@@H]1O2 | 5.88% [at 11.4 µM] (inactive) | 
Cc1nn(Cc2c(F)c(F)c(F)c(F)c2F)c(C)c1NC(=O)c1cccc(COc2ccc(Cl)cc2)c1 | -24.2% (inactive) | 
COc1ccc(C2C(C(=O)c3ccco3)=C(O)C(=O)N2Cc2cccnc2)cc1OC (configuration not stated) | 29.8% (inactive) | 
O=c1c(Cc2ccccc2)c(O)nc2n1CCS2 | 16% (inactive) | 

SMILES | activity, negative = inhibition | AC50
CCNc1ncc2nc(-c3cc(F)cc(F)c3)c(=O)n(C[C@H]3CCCO3)c2n1 |  | 0.158 µM (active)
CCc1cc2c(nc1CC)CCN(CC/C(C)=N/O[C@@H](C)c1cc(-c3c(C)cc(C)cc3C)no1)C2 | -13.3% [at 11.4 µM] (inactive) | 
O=C(N/N=C/C=C/c1ccccc1)c1cc2c(ccc3ccccc32)o1 | 15.2% (inactive) | 
C/C(=N\n1nnnc1Nc1ccccc1)c1ccc(N)cc1 | 2.96% (inactive) | 
COc1ccc(N=Cc2ccc(CNS(=O)(=O)c3ccc(Cl)cc3)o2)cc1 | 15.2% (inactive) | 
CC1(C)O[C@H]2[C@@H](c3[nH]nc4c(=O)[nH]c(=O)[nH]c34)OC[C@H]2O1 | 17% [at 11.4 µM] (inactive) | 
Cc1ccc(S(=O)(=O)NCCSc2nnnn2C)cc1 | 2.18% (inactive) | 
COc1cc(OC)cc(C(=O)Nc2ccccc2C(=O)N2CCCC2)c1 | -4.71% (inactive) | 
Cc1ccc(C)c(NC(=O)C2(C)CC3c4ccccc4C2c2ccccc23)c1 (configuration not stated) |  | 0.2 µM (active)
OC(CN1CCCCC1)CN1CCCCC1 | 2.59% (inactive) | 
CCN1C(=O)[C@@H]2[C@H]3C(=CC[C@@H]2C1=O)C1(OCCCO1)[C@H]1O[C@@H]1[C@H]3O | -15.6% [at 11.4 µM] (inactive) | 
O=C(NC(=S)NNC(=O)c1cccs1)c1ccco1 | -0.979% (inactive) | 
CCCCCCCCCCCCCCCCCCc1ccc(C(=O)/C=C\C(=O)O)cc1 | 2.49% (inactive) | 
CC[C@@H]1OC(=O)[C@H](C)[C@H](O[C@@H]2C[C@](C)(OC)[C@H](O)[C@H](C)O2)[C@H](C)[C@H](O[C@@H]2O[C@@H](C)C[C@@H](N(C)C)[C@@H]2O)[C@](C)(O)C[C@H](C)[C@@H]2N[C@H](COCCOC)O[C@H]([C@@H]2C)[C@]1(C)O | 8.43% [at 25.6 µM] (inactive) | 
CCCCOc1ccc(-c2nnn(CC(=O)c3c[nH]c4ccccc34)n2)cc1 | 5.88% (inactive) | 
COc1cc(C2SCCCCCCCCCCSC(c3ccc(O)c(OC)c3)SCCCCCCCCCCS2)ccc1O (configuration not stated) | 6.94% [at 11.4 µM] (inactive) | 
O=C(Cn1cnc2ccccc2c1=O)Nc1nnc(SCc2ccccc2)s1 | -15.3% (inactive) | 
O=C1Nc2ccc([N+](=O)[O-])cc2C1(O)N1CCCCCC1 (configuration not stated) | -2.3% (inactive) | 
COC(=O)c1[nH]c2ccc(Br)cc2c1NC(=O)Oc1ccccc1 | -5.73% (inactive) | 
c1cncc(-c2nc(NCCN3CCOCC3)c3ccccc3n2)c1 |  | 10 µM (active)
Cc1c(/C=N/NC(=O)c2ccc3c(c2)OCO3)cnn1C | -7.96% (inactive) | 

SMILES | activity, negative = inhibition | AC50
CCN(CC)C(=O)CSc1nnc(-c2cc3ccccc3cc2O)n1CC | -4.31% (inactive) | 
COC(=O)C[C@@H]1O[C@H]1[C@H](C)[C@@H](OC)C(C)C | 5.88% [at 11.4 µM] (inactive) | 
Cc1ccc(C(CC(N)=O)c2ccco2)cc1 (configuration not stated) | 1.48% (inactive) | 
COC(=O)c1c(-c2ccc3ccccc3c2)csc1NC(=O)Cc1ccc(OC)c(OC)c1 | 9.92% (inactive) | 
CC(=O)N[C@@H]1CONC1=O | 18.4% [at 11.4 µM] (inactive) | 
CN(CC(=O)O/N=C(\N)c1ccccn1)S(=O)(=O)c1ccccc1 | 0.421% (inactive) | 
O=C(CCc1ccccc1)Nc1nncs1 |  | 14.1 µM (active)
CCC(=O)Nc1cccc(NC(=O)c2cccc([N+](=O)[O-])c2)c1 | -8.59% (inactive) | 
O=C(O)C[C@H](NC(=O)CP(=O)(O)O)C(=O)O.[NH-][C@@H]1CCCC[C@@H]1[NH-].[Pt] | 7.2% [at 11.4 µM] (inactive) | 
COc1ccc(/C=C/C(=O)Nc2cc(C(F)(F)F)ccc2Cl)cc1 |  | 2.82 µM (active)
CCOc1ccc(C(C)=O)cc1N1C(=O)C2C3C=CC(O3)C2C1=O (configuration not stated) | -21.1% (inactive) | 
C/C(CC(=O)Nc1cc(C)ccn1)=N\NC(=O)COc1cccc(C)c1 | -12.1% (inactive) | 
CC(/C=C/c1ccco1)=N/NC(=O)c1ccccc1Cl | -12.5% (inactive) | 
COc1ccccc1C(=O)N/C(=C/c1ccc(Br)cc1)C(=O)NCC(=O)O | -11.1% (inactive) | 
CC1Cc2ccccc2N1Cc1nc2cc(C(F)(F)F)ccc2c(=O)[nH]1 (configuration not stated) | -35.2% (inactive) | 
O=C(NNC(=O)c1ccccc1O)c1ccc(Cl)cc1 |  | 2.82 µM (active)
COc1ccc(-n2c(=O)c(-c3cccs3)nc3cnc(N4CCN(C)CC4)nc32)cc1 | 0.52% (inactive) | 
Cc1cc(NC(=O)c2cccc(F)c2)no1 | -5.34% (inactive) | 
CC(Sc1nnc(C(C)N(C)C)n1-c1ccc(Cl)cc1)C(=O)Nc1ccc2c(c1)OCO2 (configuration not stated) |  | 14.1 µM (active)
Cc1sc(NC(=O)c2ccc(OCC(C)C)cc2)c(C(N)=O)c1-c1ccc(Cl)cc1Cl | 6.82% (inactive) | 
